Compounds without any hit were thinned out: in the full panel of roughly 83,000, 20% have a hit.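 Method: cells in 96-well plates; compound added at one concentration; 48 h incubation; percent growth measured; values under 10 scored active.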 Values without a mark were called inactive. Active and inactive are the calls of the source.
How the values were obtained:
Assay in all cases: NCI-60 one-dose screen, 48 h (100 = growth as untreated, 0 = no growth, -100 = all killed)
HCT-15 colon = details: 10 µM unless noted
HT29 colon = details: 10 µM unless noted
SNB-75 CNS = details: 10 µM unless noted
SNB-19 CNS = details: 10 µM unless noted
U251 CNS = details: 10 µM unless noted
PC-3 prostate = details: 10 µM unless noted
SK-MEL-5 melanoma = details: 10 µM unless noted
SK-MEL-28 melanoma = details: 10 µM unless noted
SK-MEL-2 melanoma = details: 10 µM unless noted
EKVX NSCLC = details: 10 µM unless noted
SN12C renal = details: 10 µM unless noted
UO-31 renal = details: 10 µM unless noted
TK-10 renal = details: 10 µM unless noted
ACHN renal = details: 10 µM unless noted
CAKI-1 renal = details: 10 µM unless noted
A498 renal = details: 10 µM unless noted
CCRF-CEM leukemia = details: 10 µM unless noted
MOLT-4 leukemia = details: 10 µM unless noted
UACC-62 melanoma = details: 10 µM unless noted
LOX IMVI melanoma = details: 10 µM

Compound	growth (HCT-15 colon)	growth (HT29 colon)	growth (SNB-75 CNS)	growth (SNB-19 CNS)	growth (U251 CNS)	growth (PC-3 prostate)	growth (SK-MEL-5 melanoma)	growth (SK-MEL-28 melanoma)	growth (SK-MEL-2 melanoma)	growth (EKVX NSCLC)	growth (SN12C renal)	growth (UO-31 renal)	growth (TK-10 renal)	growth (ACHN renal)	growth (CAKI-1 renal)	growth (A498 renal)	growth (CCRF-CEM leukemia)	growth (MOLT-4 leukemia)	growth (UACC-62 melanoma)	growth (LOX IMVI melanoma)
COc1ccc(C2=NN(c3ccccc3)C(c3ccc(OC)c(OCc4ccccc4)c3)C2)cc1OC (centres undefined)	83.8%	70.5%	90.6%	88.1%	92.4%	98%	94.1%	115%	94.1%	92.4%	104%	91.7%	125%	110%	76.7%	101%	106%	97%		
S=c1c2ccccc2nc2n1CCc1c-2[nH]c2ccccc12	68.9%	78.8%	0.815% (active)	16.1%	73.8%	60.8%	67%	74.8%	72.9%	50.6%	60.9%	56.8%	69%	42.4%	36.6%	112%	96.2%	74.1%		
C=C1CCC2C3(C)COC(c4cc(F)cc(F)c4)OC3CCC2(C)C1CC(O)C1=CCOC1=O (centres undefined)	7.8% (active)	27.2%	38.1%	88.6%	69.1%	25.8%	77.8%	46.7%	57.2%	83.3%	48.1%	49.6%		67.8%	60.3%	120%	16.8%	33.7%	68.8%	
Cc1cc(C)cc(C(=O)Nc2cccc(-c3cn(-c4ccc(S(N)(=O)=O)cc4)nn3)c2)c1	79%	80.4%	-7.62% (active)	-27.9% (active)	10.9%	83%	24.4%	62.4%	12.8%	55.7%	32.6%	68.2%	-9.72% (active)	22.5%	59.7%	-13.4% (active)	30.4%	25.3%		
CCOc1ccc(C(=O)NC(=S)Nc2ccc(S(N)(=O)=O)cc2)cc1	111% [100 µM]	98.1% [100 µM]	76.9% [100 µM]	104% [100 µM]	96.7% [100 µM]	92.1% [100 µM]	88.1% [100 µM]			101% [100 µM]	100% [100 µM]	77.9% [100 µM]	92.6% [100 µM]	101% [100 µM]	87.9% [100 µM]	96.6% [100 µM]	101% [100 µM]	110% [100 µM]	94.8% [100 µM]	
CN(C)c1nc(NCCNS(=O)(=O)c2ccc(C3=Nc4c(N)nc(N)nc4NC(c4ccccc4)C3)cc2)nc(Nc2ccc(F)cc2)n1 (centres undefined)	37.4%	18.3%	62.5%	56.6%	36.4%	26.5%	33.7%	60.2%	68.6%	51.4%	37.8%	69%	65%	76.3%	61.2%	57.3%	22.2%	2.62% (active)		3.29% (active)
OCNc1ccc(-n2cnc3cc(-c4ccc(O)cc4)ccc32)cc1C(F)(F)F	15.5%	21.2%	17.6%	35.2%	16.8%	45.6%	3.27% (active)		21.7%	34.7%	19.7%	13.1%	46.6%	12.2%	33.5%	74.9%	31.9%	15%	33.5%	
COc1cc2c(c(OC)c1OC)C(=O)CC(c1cccc(NC(=O)c3cccc([N+](=O)[O-])c3)c1)O2 (centres undefined)	16.9%	34.7%	38.1%	52.6%	49.1%	18.6%	-6.2% (active)	41.7%	-10.4% (active)	60.6%	29.2%	16.1%	71.7%	30.1%	22.1%	91.2%	11.5%	13.9%		
CC(=O)Nc1ccc(-c2nc3cc(-c4ccc(O)cc4)ccc3n2C)cc1	36.8%	53.6%	44.1%	68.8%	59.9%	74.6%	78.3%	74.3%	84.1%	56.3%	40.1%	30.8%	79%	50.3%	34.6%	72.4%	43.8%	13.9%		
CCOC(=O)C1=C(N)N(c2ccccc2)C2=C(C(=O)CC(C)(C)C2)C1c1cccc(Cl)c1Cl (centres undefined)	65.8%	72.7%	56.8%	41.7%	55.2%	35.3%	77.6%	91%	86.5%	57.5%	63%	75.5%	95.2%	57.9%	47.4%	128%	54.8%	39.5%		
COc1ccc(C(=O)/C=C/c2c(F)cccc2Cl)cc1S(N)(=O)=O	-11.9% (active)	8.46% (active)	29.7%	19.6%	-86.8% (active)	18.8%		-4.35% (active)	25.1%	8.71% (active)	12.8%	0.59% (active)	27.4%	-13.8% (active)	16.4%	74%	6.01% (active)		15.4%	-69.1% (active)
COc1ccc(-c2nnc3ccc(N/N=C/c4ccc(C)cc4)nn23)cc1	50%	82.6%	-38.6% (active)	92.6%	44.9%	72.2%		93.6%	108%	68.2%	76.9%	33.5%	82.7%	59%	54.6%	109%	91.8%		88.9%	23.7%
COc1ccc(C(=O)/C=C/c2cccc3ccccc23)cc1S(N)(=O)=O	-65.3% (active)	-39.5% (active)	51.2%	10.5%	-93.9% (active)	12.8%		-50.8% (active)	45.8%	-6.08% (active)	6.92% (active)	-68.9% (active)	22.6%	-27.1% (active)	13.9%	107%	4.74% (active)		-58% (active)	-84.2% (active)
O=C(Cn1c(/C=C/c2cccc([N+](=O)[O-])c2)nc2ccccc2c1=O)Nc1ccccc1	66.2%	71.1%	70.1%	81.3%	11.8%	78.4%		85.4%	87.7%	79.6%	74.5%	77.4%	109%	43.9%	80.2%	94.7%	91.5%		50.9%	33%
O=C(Nc1ccc(C(F)(F)F)cc1)Nc1ccc2oc(=O)ccc2c1	10.1%	9.84% (active)	44.1%	29.5%	-0.283% (active)	13.6%		37.6%	30%	12.2%	7.6% (active)	-10.3% (active)		6.95% (active)	22.9%	27.4%	16.1%		28%	-83.8% (active)
Cc1cc(N=C2NC(=O)CS2)n[nH]1	104%	114%	107%	103%	110%	100%		108%	98.7%	72.7%	101%	79.3%	108%	102%	95.9%	124%			93.5%	94.6%
COc1ccc(C(=O)/C=C/c2cccnc2)cc1S(N)(=O)=O	4.61% (active)	24%	64.2%	45.4%	11.2%	78.4%		65.7%	104%	63.3%	37.7%	28%	66.8%	50.7%	52.6%	103%	5.54% (active)		74.8%	-15.3% (active)
